Data from PubChem BioAssay AID868 (SRMLSC, 2007).
The campaign covered roughly 190,000 compounds. About 3,500 (1.8%) were called active.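 Rule for the calls: active = inhibition above a set limit, 3 SD over mean compound inhibition (cut at about 8.4% in these data); inactive = the rest.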 The entries come from a sample that favours actives as a whole.

Experiment: inhibitors of the yeast RAM network, primary screen, dse1pr::URA3 reporter, 5-FOA selection (AID 868);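 note: 0% = DMSO-only wells with no growth and 100% = 10 µM 1-NA-PP1 full growth; inhibition rescues growth on 5-FOA so higher OD means more RAM inhibition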
Conditions: S. cerevisiae dse1pr::URA3 reporter, 5-FOA growth OD615, 2 d; at 50 µM; stronger effect = higher value; analog-sensitive cbk1-as2 kinase mutant strain

Row | Structure (SMILES) | inhibition
1 | N#Cc1ccc(-c2ccc(Cl)cc2)nc1Oc1ccc(F)cc1 | 3.94% (inactive)
2 | CC1CCN(c2ccc([N+](=O)[O-])cc2C(N)=O)CC1 | 1.09% (inactive)
3 | COc1cc(/C=C2/C(=O)ON=C2C)ccc1OCc1cccc(F)c1 | 1.59% (inactive)
4 | Cc1ccc(NC(=O)Cn2cccc2C2=NC(c3ccccc3)CO2)c(C)c1 (configuration not stated) | 0.92% (inactive)
5 | CCOC(=O)c1sc2nc(CSc3ccccc3)[nH]c(=O)c2c1C | 2.26% (inactive)
6 | CCCCN(C(=O)c1ccc(OC(F)(F)F)cc1)c1c(N)n(CCC)c(=O)[nH]c1=O | 1.93% (inactive)
7 | CC(=O)c1cc(-c2ccccc2)n(CC(=O)NC2CCCCC2)c1C | 1.07% (inactive)
8 | O=C(CCC(=O)OCc1cccc(C(=O)Oc2ccccc2)c1)Nc1cccc2ccccc12 | 15.2% (active)
9 | COc1cc(CN2CCN(Cc3ccc(C)cc3)CC2)c([N+](=O)[O-])cc1OC | -0.12% (inactive)
10 | Cc1ccc(C2C3=C(Nc4[nH]n(-c5ccccc5)c(=O)c42)c2ccccc2C3=O)cc1 (configuration not stated) | 4.88% (inactive)
11 | COCCN(C(=O)C(C)C)c1nnc(-c2ccc(C(C)(C)C)cc2)s1 | 19.7% (active)
12 | O=C(Oc1cccc(O)c1)C1CCCCC1 | -0.74% (inactive)
13 | O=C(CN1C(=O)CC(c2ccccc2)=Nc2ccccc21)NC1CCCCC1 | 0.45% (inactive)
14 | CC(=O)c1cccc(-n2nnnc2SCC(=O)NNC(=O)C2CCCCC2)c1 | 3.03% (inactive)
15 | Cc1ccc(NC(=O)c2csc3c2CCCC3)cc1 | 0.75% (inactive)
16 | O=C(NC(=S)Nc1cccc(-c2ccc(CO)o2)c1)c1cccs1 | 9.61% (active)
17 | CC(C)(C)c1ccc(/C=C/C(=O)NC2CCS(=O)(=O)C2)cc1 (configuration not stated) | -1.15% (inactive)
18 | Cc1ccc(NC(=O)c2cccnc2C(=O)Nc2ccc(C)cc2)cc1 | 2.98% (inactive)
19 | COc1ccc(Cl)cc1NC(=O)NC(C)C(C)(C)C (configuration not stated) | 12.8% (active)
20 | O=C(NNC(=S)NCc1ccccc1)c1ccc(OC(F)F)cc1 | 1.5% (inactive)
21 | CC(=O)c1ccc(S(=O)(=O)Nc2ccc(C(=O)NCC(c3ccccc3)N(C)C)cc2)cc1 (configuration not stated) | 1.76% (inactive)
22 | CN(C)CCCO/N=C(\c1ccccc1)c1ccncc1 | 1.14% (inactive)
23 | Oc1c(Cl)cc(Cl)c(Cl)c1Cc1c(O)c(Cl)cc(Cl)c1Cl | 12% (active)

Row | Structure (SMILES) | inhibition
24 | O=c1c(-c2ccccc2)cnc2n1CCS2 | 0.49% (inactive)
25 | CC(C)(C)[C@H]1C=C(C(=O)NCc2ccccc2)O[C@@H](OCc2ccc(CO)cc2)C1 | 3.51% (inactive)
26 | CC(=O)Nc1ccc(NC(=O)CSCc2cnn(-c3ccccc3)c2-n2cccc2)cc1 | 0.44% (inactive)
27 | C/C(N)=C(/C#N)C(=O)COC(=O)c1cc(-c2cccc(Br)c2)nc2ccccc12 | 4.74% (inactive)
28 | CCc1nnc(NC(=O)CCC(=O)NCc2ccccc2OC)s1 | 1.08% (inactive)
29 | Cc1cccn2c(CN(C)C3CCCc4ccccc43)c(C(=O)N3CCOCC3)nc12 (configuration not stated) | 1.88% (inactive)
30 | COC(=O)CCCCCN1C(=O)NC(c2ccc(-c3ccccc3)cc2)C(C(=O)OCc2ccccc2)=C1C (configuration not stated) | 15.8% (active)
31 | S=c1[nH]nc(CSCc2ccc(Cl)cc2Cl)n1-c1ccccc1 | 4.95% (inactive)
32 | COc1ccc(/C=C/C(=O)OCC(=O)Nc2cccc(Oc3ccccc3)c2)c(OC)c1 | 16.7% (active)
33 | O=C(NCc1ccccc1)C1=C[C@H](C2CC2)C[C@H](OCc2ccc(CO)cc2)O1 | -0.5% (inactive)
34 | COc1ccc(OCc2cccc(C(=O)N3CCCC3)c2)cc1 | -0.11% (inactive)
35 | Cc1c(C=O)c2ccccc2n1CC(=O)O | 0% (inactive)
36 | CCc1ccc(-n2c(=S)sc3c(=O)n(-c4ccccc4OC)c(=S)[nH]c32)cc1 | 5.97% (inactive)
37 | O=C(c1ccc(Cl)c([N+](=O)[O-])c1)N1CCN(c2ccccc2)CC1 | -1.05% (inactive)
38 | CN(C)c1ccc(C2Nc3ccccc3C(=O)N2NS(=O)(=O)c2ccccc2)cc1 (configuration not stated) | 1.39% (inactive)
39 | COc1cccc(NC(=S)NCc2ccco2)c1 | -0.52% (inactive)
40 | COc1ccc(NS(=O)(=O)c2ccc(NC(=O)c3ccc(N(C)S(C)(=O)=O)cc3)cc2)cc1 | 4.92% (inactive)
41 | CC(=O)Nc1ccc(SCC(=O)Nc2ccccc2Oc2ccccc2)cc1 | 1.01% (inactive)
42 | CCN(C(=O)CSc1nc2ccccc2n1CC)C1CCS(=O)(=O)C1 (configuration not stated) | 0.65% (inactive)
43 | COC(=O)c1nc(NC(=O)c2ccc(C(C)(C)C)cc2)n[nH]1 | -0.27% (inactive)
44 | CC(/C=N/NC(=O)c1cc(-c2ccc3ccccc3c2)n[nH]1)=C\c1ccco1 | 2.36% (inactive)
45 | Cc1ccc(S(=O)(=O)NC(C(=O)N2CCOCCOCCOCCOCC2)c2ccccc2)cc1 (configuration not stated) | 2% (inactive)
46 | O=C(NCCc1ccc(F)cc1)c1n[nH]c2ccccc12 | -0.97% (inactive)

Row | Structure (SMILES) | inhibition
47 | Cn1cc(/C=C/C(=O)N2CCCC(C(=O)c3ccc(C(F)(F)F)cc3)C2)cn1 (configuration not stated) | -1.92% (inactive)
48 | Cc1ccc(C(=O)c2c(NC(=O)c3ccncc3)sc3c2CCCC3)cc1 | 1.55% (inactive)
49 | Cc1ccc(C2CC(c3cccc(NS(C)(=O)=O)c3)=NN2S(C)(=O)=O)cc1 (configuration not stated) | 0.38% (inactive)
50 | COc1ccc(CC(=O)NC(C)CCc2ccccc2)cc1 (configuration not stated) | 0.14% (inactive)
51 | Nc1nnc(SCC(=O)Nc2ccc3nc(SCC(=O)Nc4ccccc4)sc3c2)s1 | 9.31% (active)
52 | O=C(NC(=S)Nc1ccc(NC(=O)c2cccs2)cc1)c1ccc([N+](=O)[O-])cc1 | 2.93% (inactive)
53 | O=C(O)CSc1nnc(-c2ccc3c(c2)OCO3)n1-c1ccccc1 | 3.54% (inactive)
54 | Cc1ccsc1C1C(C#N)=C(N)OC2=C1C(=O)CC(C)C2 (configuration not stated) | 2.12% (inactive)
55 | COc1ccc2c(c1)c(=O)c(C(=O)c1ccc(Cl)cc1)cn2CC(=O)Nc1ccc(F)cc1 | 3.22% (inactive)
56 | CC(=O)NC1C(Oc2ccc(C)cc2)OC2COC(c3ccco3)OC2C1O (configuration not stated) | 0.78% (inactive)
57 | CN1C(=O)/C(=C/C=C2\SCCN2C)OC1=S | 2.52% (inactive)
58 | Fc1ccc(-c2nnc(CSc3nnc(-c4ccc5c(c4)OCO5)o3)o2)cc1 | 3.54% (inactive)
59 | COC(=O)Cc1csc(/N=C/c2c(O)n(-c3cccc(C(F)(F)F)c3)c(=O)c3ccccc23)n1 | 8.86% (active)
60 | CC(/C=N/NC(=O)c1ccncc1)=C\c1ccco1 | 1.91% (inactive)
61 | CCOC(=O)CC1C(=O)NCCN1C(=O)COc1ccc(Br)cc1C (configuration not stated) | -0.4% (inactive)
62 | Cc1cc(C)n(-c2ccc3nncn3n2)n1 | 1.87% (inactive)
63 | CCOC(=O)C1(CC2CCCCO2)CCN(Cc2nc(-c3cccs3)oc2C)CC1 (configuration not stated) | 0.26% (inactive)
64 | CCNc1nc(-c2cc3ccccc3o2)cs1 | 2.09% (inactive)
65 | O=C(CN1CCN(Cc2ccc(F)cc2Cl)C1=O)NCc1cccs1 | 0.13% (inactive)
66 | CCC(C)(C)NC(=O)CN(C(=O)CCC(=O)Nc1cc(C)ccn1)c1ccc2c(c1)OCCO2 | 1.5% (inactive)
67 | CCC1C/C(=C/c2cccs2)C(=O)/C(=C/c2cccs2)C1 (configuration not stated) | 14.8% (active)
68 | COc1ccc2c(c1)CCC/C2=N\OC(=O)c1ccccc1F | 0% (inactive)
69 | C=CCn1c(CNC(=O)c2ccco2)nnc1SCC(=O)c1ccc(OC)cc1 | -1.14% (inactive)

Row | Structure (SMILES) | inhibition
70 | CCc1nnc(NS(=O)(=O)c2ccc(NC(=S)NC(=O)c3cccs3)cc2)s1 | 4.73% (inactive)
71 | COc1ccc2oc(-c3cccc(NC(=O)CSc4ccc(Cl)cc4)c3)nc2c1 | 10.3% (active)
72 | COc1ccc(C(=O)/C=C/c2ccc(OC3CSC3)cc2)cc1 | 9.21% (active)
73 | CC1CCCCC1NC(=O)CN1CCC(O)(c2ccc3c(c2)OCO3)CC1 (configuration not stated) | 0.68% (inactive)
74 | C=CCN(c1ccc(C(=O)Nc2cc(C)cc(C)c2)cc1)S(C)(=O)=O | 1.58% (inactive)
75 | COC(=O)c1ccc(C2C(Oc3ccccc3C)C(=O)N2CCc2ccc(OC)c(OC)c2)cc1 (configuration not stated) | 12.4% (active)
76 | Cc1cccc(Oc2c([N+](=O)[O-])c(=O)n(C)c3ccccc23)c1 | 2.19% (inactive)
77 | COc1ccc(C2=CC(c3cccc(OC)c3)n3nnnc3N2)cc1 (configuration not stated) | 5.23% (inactive)
78 | O=C(CSc1cccc[n+]1[O-])c1ccc(-c2ccccc2)cc1 | 0.55% (inactive)
79 | CC(=O)c1cc(-c2ccccc2)n(CCC(=O)NC2CCCCCC2)c1C | 8.76% (active)
80 | O=C(NCc1ccccc1)C1=C[C@@H](c2ccc(C(F)(F)F)cc2)C[C@@H](OCc2ccc(CO)cc2)O1 | 12.2% (active)
81 | COc1ccc(-c2cc(C(F)(F)F)nc(SCCC(=O)NCc3ccco3)n2)cc1 | 8.41% (active)
82 | Cc1c(CN2CCC(C)CC2)c(=O)n(-c2ccccc2)n1C | 0.66% (inactive)
83 | COc1ccc(NS(=O)(=O)c2ccc(NC(C)=O)cc2)cc1OC | 1.03% (inactive)
84 | O=C(CNC(=O)c1cc2c(s1)CCC2)Nc1ccccc1Br | 1.93% (inactive)
85 | C/C(=N\NC(=O)c1cccnc1)c1ccc(-n2ccnc2)cc1 | 2.36% (inactive)
86 | O=C(NCCCNc1ccc([N+](=O)[O-])cc1Cl)c1ccccc1F | 1.43% (inactive)
87 | CCOC(=O)C1=C(C)N=c2s/c(=C\C(=O)OC)c(=O)n2C1c1ccc(OC)cc1 (configuration not stated) | 2.7% (inactive)
88 | O=C(Nc1ccc2c(c1)CCC2)c1ccc(Br)s1 | 1.86% (inactive)
89 | COc1ccc(OCCCn2cccc2/C=C2/C(=N)N3OC(C)=CC3=NC2=O)cc1 | 12.5% (active)
90 | COc1ccc(C2CC(c3cccs3)=NN2c2nc(C)c(C(C)=O)s2)cc1OC (configuration not stated) | 9.6% (active)
91 | C/C(=N\NC(=O)NC1CCCCC1)c1ccc(OC(F)F)cc1OC(F)F | 0.62% (inactive)
92 | CCOC(=O)CN(C)Cc1c[nH]c2ccccc12 | 4.1% (inactive)
